Results published in the supplement of paper PMC6411743.
± gives the standard deviation of the averaged measurements. Of roughly 5,400 targets only a part is listed; those with the largest changes were picked by preference.

Compound: Nc1nc2c(ncn2[C@@H]2O[C@H](COP(=O)(O)OP(=O)(O)OP(=O)(O)O)[C@@H](O)[C@H]2O)c(=O)[nH]1 [guanosine triphosphate]
Assay: NP40-soluble protein abundance relative to vehicle (solubility fold change) (ratio); higher = more soluble protein in presence of GTP
Settings: concentration: 4mM
Summary of the method: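 Across three independent experiments, values are fold changes against the detergent-processed vehicle for each replicate, based on vsn-normalised intensities. The samples were Jurkat crude lysate treated with eight concentrations (0.1 to 10 mM) for 10 min at room temperature and then 3 min at 37 °C. Lysate was solubilised with 0.8% NP40 and benzonase, ultracentrifuged, and the supernatant analysed by TMT-labelled LC-MS/MS.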

Chain of UniProt Q9NYL9 (Q9NYL9 whole entry): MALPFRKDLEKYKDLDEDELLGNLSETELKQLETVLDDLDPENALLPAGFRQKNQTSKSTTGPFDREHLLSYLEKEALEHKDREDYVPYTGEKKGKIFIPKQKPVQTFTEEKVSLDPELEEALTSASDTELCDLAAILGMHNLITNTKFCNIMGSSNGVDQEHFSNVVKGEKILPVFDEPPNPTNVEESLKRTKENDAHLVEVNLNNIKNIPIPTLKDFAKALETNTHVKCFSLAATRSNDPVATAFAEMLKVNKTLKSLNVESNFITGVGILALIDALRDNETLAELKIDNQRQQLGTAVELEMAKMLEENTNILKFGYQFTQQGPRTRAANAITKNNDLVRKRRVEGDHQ
Chain of UniProt Q9Y5J1 (Q9Y5J1 whole entry): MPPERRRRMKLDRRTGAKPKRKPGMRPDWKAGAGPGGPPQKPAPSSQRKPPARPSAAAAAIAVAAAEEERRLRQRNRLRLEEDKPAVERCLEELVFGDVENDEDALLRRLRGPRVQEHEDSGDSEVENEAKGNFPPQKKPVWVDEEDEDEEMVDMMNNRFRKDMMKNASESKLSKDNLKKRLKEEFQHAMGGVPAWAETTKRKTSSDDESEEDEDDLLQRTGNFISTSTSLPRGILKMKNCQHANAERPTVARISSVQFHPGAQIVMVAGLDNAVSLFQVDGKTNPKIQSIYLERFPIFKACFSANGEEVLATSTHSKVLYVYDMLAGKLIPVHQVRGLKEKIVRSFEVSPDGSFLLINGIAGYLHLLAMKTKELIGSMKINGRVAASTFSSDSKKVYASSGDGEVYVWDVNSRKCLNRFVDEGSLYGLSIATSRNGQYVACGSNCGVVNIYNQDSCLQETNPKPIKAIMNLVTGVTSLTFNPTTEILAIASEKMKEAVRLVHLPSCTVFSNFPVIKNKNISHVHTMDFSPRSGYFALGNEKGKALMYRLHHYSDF
Chain of UniProt Q9Y2A7 (Q9Y2A7 whole entry): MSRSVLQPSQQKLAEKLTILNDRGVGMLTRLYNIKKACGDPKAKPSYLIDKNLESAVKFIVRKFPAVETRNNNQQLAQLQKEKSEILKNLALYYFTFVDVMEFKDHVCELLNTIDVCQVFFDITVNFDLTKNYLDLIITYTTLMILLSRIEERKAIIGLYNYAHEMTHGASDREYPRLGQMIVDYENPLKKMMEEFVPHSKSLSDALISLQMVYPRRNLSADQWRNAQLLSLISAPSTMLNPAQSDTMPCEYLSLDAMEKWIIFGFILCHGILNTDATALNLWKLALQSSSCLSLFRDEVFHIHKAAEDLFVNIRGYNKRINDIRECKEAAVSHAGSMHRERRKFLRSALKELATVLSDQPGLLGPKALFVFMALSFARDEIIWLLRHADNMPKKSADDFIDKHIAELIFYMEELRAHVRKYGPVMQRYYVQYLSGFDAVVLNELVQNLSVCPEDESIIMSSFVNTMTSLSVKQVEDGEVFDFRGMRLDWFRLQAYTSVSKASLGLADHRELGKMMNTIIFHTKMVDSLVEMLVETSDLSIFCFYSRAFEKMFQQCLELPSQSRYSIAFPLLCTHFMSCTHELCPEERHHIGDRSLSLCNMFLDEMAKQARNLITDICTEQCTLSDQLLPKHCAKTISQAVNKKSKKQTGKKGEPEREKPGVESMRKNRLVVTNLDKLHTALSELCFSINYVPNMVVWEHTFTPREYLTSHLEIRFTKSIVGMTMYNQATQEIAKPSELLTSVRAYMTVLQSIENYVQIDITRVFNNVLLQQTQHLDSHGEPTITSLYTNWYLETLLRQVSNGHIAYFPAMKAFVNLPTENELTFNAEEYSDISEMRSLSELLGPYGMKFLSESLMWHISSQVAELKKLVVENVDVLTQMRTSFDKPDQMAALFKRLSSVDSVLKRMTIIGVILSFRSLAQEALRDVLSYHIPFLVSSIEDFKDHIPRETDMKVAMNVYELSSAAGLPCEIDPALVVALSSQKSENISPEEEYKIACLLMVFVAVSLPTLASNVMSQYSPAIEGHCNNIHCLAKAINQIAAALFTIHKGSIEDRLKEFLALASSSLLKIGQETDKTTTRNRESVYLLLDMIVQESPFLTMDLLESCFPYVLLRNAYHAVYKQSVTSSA
Chain of UniProt Q9HCD5 (Q9HCD5 whole entry): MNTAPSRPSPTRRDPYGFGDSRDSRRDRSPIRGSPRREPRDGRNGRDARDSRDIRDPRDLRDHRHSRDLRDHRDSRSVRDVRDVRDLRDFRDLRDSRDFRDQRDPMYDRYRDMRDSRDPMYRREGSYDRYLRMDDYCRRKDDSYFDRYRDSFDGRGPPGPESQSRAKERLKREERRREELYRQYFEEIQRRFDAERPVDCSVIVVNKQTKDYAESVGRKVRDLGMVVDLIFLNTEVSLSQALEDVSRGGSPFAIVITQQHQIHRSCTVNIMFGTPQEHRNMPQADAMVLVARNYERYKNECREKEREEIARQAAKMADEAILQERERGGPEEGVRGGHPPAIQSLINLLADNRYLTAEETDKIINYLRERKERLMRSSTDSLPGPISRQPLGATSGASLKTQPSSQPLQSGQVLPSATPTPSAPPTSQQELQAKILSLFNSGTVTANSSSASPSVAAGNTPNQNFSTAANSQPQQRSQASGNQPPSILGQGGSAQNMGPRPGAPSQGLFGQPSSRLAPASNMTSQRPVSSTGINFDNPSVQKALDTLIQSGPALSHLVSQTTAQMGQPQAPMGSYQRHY
Chain of UniProt Q92900 (Q92900 whole entry): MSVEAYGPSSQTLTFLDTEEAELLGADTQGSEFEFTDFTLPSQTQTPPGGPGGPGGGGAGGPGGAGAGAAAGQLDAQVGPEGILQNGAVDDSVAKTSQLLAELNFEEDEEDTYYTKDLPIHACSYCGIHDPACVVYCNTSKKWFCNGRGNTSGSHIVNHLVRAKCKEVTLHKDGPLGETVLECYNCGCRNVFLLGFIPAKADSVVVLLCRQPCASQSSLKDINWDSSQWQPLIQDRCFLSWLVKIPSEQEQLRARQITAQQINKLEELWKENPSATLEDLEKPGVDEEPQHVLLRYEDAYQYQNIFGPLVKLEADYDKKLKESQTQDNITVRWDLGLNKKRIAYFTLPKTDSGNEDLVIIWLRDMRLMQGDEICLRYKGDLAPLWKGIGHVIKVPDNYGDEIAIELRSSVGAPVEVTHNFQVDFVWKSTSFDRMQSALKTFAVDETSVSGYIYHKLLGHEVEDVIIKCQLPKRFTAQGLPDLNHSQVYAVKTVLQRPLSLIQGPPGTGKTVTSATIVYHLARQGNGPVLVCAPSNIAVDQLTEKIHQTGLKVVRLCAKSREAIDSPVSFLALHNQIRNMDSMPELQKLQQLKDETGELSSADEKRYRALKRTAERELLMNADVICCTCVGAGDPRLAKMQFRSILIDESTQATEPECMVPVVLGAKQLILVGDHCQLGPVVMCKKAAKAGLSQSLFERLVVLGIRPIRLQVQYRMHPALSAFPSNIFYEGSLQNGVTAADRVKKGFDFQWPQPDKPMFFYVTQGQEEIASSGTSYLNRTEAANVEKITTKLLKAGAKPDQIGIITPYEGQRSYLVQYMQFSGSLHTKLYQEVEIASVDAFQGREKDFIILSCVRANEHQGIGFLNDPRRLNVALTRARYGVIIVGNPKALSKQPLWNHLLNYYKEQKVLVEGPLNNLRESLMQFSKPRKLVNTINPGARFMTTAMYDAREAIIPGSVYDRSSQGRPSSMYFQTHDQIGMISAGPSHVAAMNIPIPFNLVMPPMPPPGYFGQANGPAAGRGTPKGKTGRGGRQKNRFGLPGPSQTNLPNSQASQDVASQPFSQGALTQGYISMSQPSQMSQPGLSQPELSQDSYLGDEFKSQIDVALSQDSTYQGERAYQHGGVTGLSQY
Chain of UniProt Q9UL25 (Q9UL25 whole entry): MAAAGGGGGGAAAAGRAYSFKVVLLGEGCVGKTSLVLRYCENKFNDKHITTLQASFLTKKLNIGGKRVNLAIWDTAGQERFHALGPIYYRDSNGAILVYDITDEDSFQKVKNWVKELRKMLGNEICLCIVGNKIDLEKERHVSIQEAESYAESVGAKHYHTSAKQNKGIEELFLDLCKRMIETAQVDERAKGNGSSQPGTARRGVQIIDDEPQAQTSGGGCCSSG
Chain of UniProt Q9NR28 (Q9NR28 whole entry): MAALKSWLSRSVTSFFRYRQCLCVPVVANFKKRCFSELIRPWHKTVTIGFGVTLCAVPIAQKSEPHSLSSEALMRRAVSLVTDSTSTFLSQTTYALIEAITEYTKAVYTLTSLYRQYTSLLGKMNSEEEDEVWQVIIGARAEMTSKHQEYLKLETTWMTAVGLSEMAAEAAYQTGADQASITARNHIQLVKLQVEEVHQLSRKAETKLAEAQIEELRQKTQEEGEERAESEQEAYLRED
Chain of UniProt Q9Y217 (Q9Y217 whole entry): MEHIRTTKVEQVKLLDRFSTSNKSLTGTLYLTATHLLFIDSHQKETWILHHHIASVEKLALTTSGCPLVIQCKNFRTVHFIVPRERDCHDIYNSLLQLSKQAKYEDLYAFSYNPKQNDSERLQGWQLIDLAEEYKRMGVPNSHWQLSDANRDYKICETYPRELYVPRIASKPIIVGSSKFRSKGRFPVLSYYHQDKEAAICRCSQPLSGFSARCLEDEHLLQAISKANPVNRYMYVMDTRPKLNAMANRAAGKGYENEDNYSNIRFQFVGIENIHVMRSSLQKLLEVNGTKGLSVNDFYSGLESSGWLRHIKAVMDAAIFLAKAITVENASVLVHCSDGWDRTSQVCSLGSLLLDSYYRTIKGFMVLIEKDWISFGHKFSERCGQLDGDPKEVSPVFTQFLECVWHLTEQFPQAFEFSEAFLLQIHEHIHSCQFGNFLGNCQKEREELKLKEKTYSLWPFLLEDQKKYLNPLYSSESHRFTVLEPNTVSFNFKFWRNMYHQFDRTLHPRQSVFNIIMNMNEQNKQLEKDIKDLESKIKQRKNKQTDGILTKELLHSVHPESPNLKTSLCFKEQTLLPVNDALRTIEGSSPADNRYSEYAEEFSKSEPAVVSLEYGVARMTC
Chain of UniProt Q9Y6A4 (Q9Y6A4 whole entry): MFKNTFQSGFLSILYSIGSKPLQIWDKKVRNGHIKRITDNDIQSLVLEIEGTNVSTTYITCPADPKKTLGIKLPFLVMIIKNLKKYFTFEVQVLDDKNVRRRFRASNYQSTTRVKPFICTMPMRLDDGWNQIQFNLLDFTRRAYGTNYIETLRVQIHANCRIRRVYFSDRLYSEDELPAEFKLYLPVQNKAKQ

Target	NP40-soluble protein abundance
MTMR6 (UniProt Q9Y217)	0.93 ± 0.031
UniProt Q9Y2A7|Q9Y2A7-2	0.991 ± 0.034
TMOD3 (UniProt Q9NYL9)	1.02 ± 0.019
UniProt Q9Y3D9|J3QLR8	1.771 ± 0.00083
FAM117A (UniProt Q9C073)	1.1204 ± 7.8e-05
PEF1 (UniProt Q9UBV8)	1.03 ± 0.076
UniProt Q9H8M2|Q9H8M2-3|Q9H8M2-6	1.04 ± 0.11
UniProt Q9Y3U8|J3QSB5	0.921 ± 0.12
UniProt Q9BTY7	1.03 ± 0.082
UniProt Q9NVI7-2	1.79 ± 0.32
SAMM50 (UniProt Q9Y512)	1.11 ± 0.19
UniProt Q9Y6A4	1.01 ± 0.05
UniProt Q9Y333	0.887 ± 0.12
UniProt Q92900|Q92900-2	0.957 ± 0.049
DCUN1D5 (UniProt Q9BTE7)	0.948 ± 0.027
UniProt Q9NW08|Q9NW08-2	1.19 ± 0.16
UniProt Q9NR28|Q9NR28-2	0.976 ± 0.059
UniProt Q96BY9|H0YAZ1	1.03 ± 0.11
LUC7L2 (UniProt Q9Y383)	1.56 ± 0.12

Target	NP40-soluble protein abundance
UniProt Q9Y3L3|Q9Y3L3-2	0.981 ± 0.04
CCDC134 (UniProt Q9H6E4)	0.905 ± 0.077
UTP18 (UniProt Q9Y5J1)	1.37 ± 0.11
FBXO28 (UniProt Q9NVF7)	1.39 ± 0.12
UniProt Q9H832|Q9H832-2	0.927 ± 0.013
UniProt Q9UJX6|Q9UJX6-2	1.3 ± 0.37
CORO2A (UniProt Q92828)	1.31 ± 0.056
CDV3 (UniProt Q9UKY7)	0.889 ± 0.093
RAB21 (UniProt Q9UL25)	0.837 ± 0.029
LARS (UniProt Q9P2J5)	1.2 ± 0.26
NCOA5 (UniProt Q9HCD5)	1.58 ± 0.053
UniProt Q92804|Q92804-2	1.56 ± 0.22
UniProt Q9NVR5	0.866 ± 0.12
FAM120C (UniProt Q9NX05)	1.12 ± 0.068
UniProt Q9Y4P8|Q9Y4P8-4|Q9Y4P8-6	0.959 ± 0.1
TESC (UniProt Q96BS2)	0.907 ± 0.074
UniProt Q969H8	0.834 ± 0.05
NAT10 (UniProt Q9H0A0)	1.2 ± 0.079
ILKAP (UniProt Q9H0C8)	0.88 ± 0.058

Same assay, conditions: concentration: 6mM

Target	NP40-soluble protein abundance
MTMR6 (UniProt Q9Y217)	0.907 ± 0.0098
UniProt Q9Y2A7|Q9Y2A7-2	0.9641 ± 0.0054
TMOD3 (UniProt Q9NYL9)	1.02 ± 0.026
UniProt Q9Y3D9|J3QLR8	1.61 ± 0.061
FAM117A (UniProt Q9C073)	1.02 ± 0.037
PEF1 (UniProt Q9UBV8)	0.993 ± 0.063
UniProt Q9H8M2|Q9H8M2-3|Q9H8M2-6	1.13 ± 0.12
UniProt Q9Y3U8|J3QSB5	0.855 ± 0.09
UniProt Q9BTY7	0.998 ± 0.049
UniProt Q9NVI7-2	1.9 ± 0.29
SAMM50 (UniProt Q9Y512)	1.1 ± 0.22
UniProt Q9Y6A4	0.964 ± 0.087
UniProt Q9Y333	0.989 ± 0.13
UniProt Q92900|Q92900-2	0.937 ± 0.057
DCUN1D5 (UniProt Q9BTE7)	0.883 ± 0.056
UniProt Q9NW08|Q9NW08-2	1.16 ± 0.19
UniProt Q9NR28|Q9NR28-2	0.96 ± 0.068
UniProt Q96BY9|H0YAZ1	1.01 ± 0.1
LUC7L2 (UniProt Q9Y383)	1.66 ± 0.12

Target	NP40-soluble protein abundance
UniProt Q9Y3L3|Q9Y3L3-2	0.991 ± 0.052
CCDC134 (UniProt Q9H6E4)	0.881 ± 0.084
UTP18 (UniProt Q9Y5J1)	1.3 ± 0.044
FBXO28 (UniProt Q9NVF7)	1.47 ± 0.12
UniProt Q9H832|Q9H832-2	0.934 ± 0.043
UniProt Q9UJX6|Q9UJX6-2	1.25 ± 0.46
CORO2A (UniProt Q92828)	1.42 ± 0.075
CDV3 (UniProt Q9UKY7)	1 ± 0.092
RAB21 (UniProt Q9UL25)	0.84 ± 0.039
LARS (UniProt Q9P2J5)	1.21 ± 0.28
NCOA5 (UniProt Q9HCD5)	1.81 ± 0.059
UniProt Q92804|Q92804-2	1.73 ± 0.28
UniProt Q9NVR5	0.931 ± 0.13
FAM120C (UniProt Q9NX05)	1.18 ± 0.077
UniProt Q9Y4P8|Q9Y4P8-4|Q9Y4P8-6	0.959 ± 0.053
TESC (UniProt Q96BS2)	0.932 ± 0.092
UniProt Q969H8	0.853 ± 0.057
NAT10 (UniProt Q9H0A0)	1.31 ± 0.085
ILKAP (UniProt Q9H0C8)	0.897 ± 0.048

Same assay, conditions: concentration: 8mM

Target	NP40-soluble protein abundance
MTMR6 (UniProt Q9Y217)	0.947 ± 0.034
UniProt Q9Y2A7|Q9Y2A7-2	1.02 ± 0.026
TMOD3 (UniProt Q9NYL9)	1 ± 0.048
UniProt Q9Y3D9|J3QLR8	1.49 ± 0.28
FAM117A (UniProt Q9C073)	1.1 ± 0.056
PEF1 (UniProt Q9UBV8)	0.891 ± 0.084
UniProt Q9H8M2|Q9H8M2-3|Q9H8M2-6	1.11 ± 0.029
UniProt Q9Y3U8|J3QSB5	0.514 ± 0.13
UniProt Q9BTY7	0.924 ± 0.18
UniProt Q9NVI7-2	2.04 ± 0.29
SAMM50 (UniProt Q9Y512)	0.985 ± 0.098
UniProt Q9Y6A4	1.01 ± 0.05
UniProt Q9Y333	0.962 ± 0.089
UniProt Q92900|Q92900-2	0.898 ± 0.035
DCUN1D5 (UniProt Q9BTE7)	0.891 ± 0.069
UniProt Q9NW08|Q9NW08-2	1.13 ± 0.18
UniProt Q9NR28|Q9NR28-2	0.94 ± 0.033
UniProt Q96BY9|H0YAZ1	1.05 ± 0.19
LUC7L2 (UniProt Q9Y383)	1.74 ± 0.15

Target	NP40-soluble protein abundance
UniProt Q9Y3L3|Q9Y3L3-2	0.958 ± 0.019
CCDC134 (UniProt Q9H6E4)	0.869 ± 0.1
UTP18 (UniProt Q9Y5J1)	1.37 ± 0.17
FBXO28 (UniProt Q9NVF7)	1.42 ± 0.28
UniProt Q9H832|Q9H832-2	0.91 ± 0.034
UniProt Q9UJX6|Q9UJX6-2	1.12 ± 0.31
CORO2A (UniProt Q92828)	1.42 ± 0.1
CDV3 (UniProt Q9UKY7)	1.09 ± 0.083
RAB21 (UniProt Q9UL25)	0.812 ± 0.048
LARS (UniProt Q9P2J5)	1.16 ± 0.24
NCOA5 (UniProt Q9HCD5)	2.15 ± 0.18
UniProt Q92804|Q92804-2	2.08 ± 0.35
UniProt Q9NVR5	0.869 ± 0.086
FAM120C (UniProt Q9NX05)	1.25 ± 0.08
UniProt Q9Y4P8|Q9Y4P8-4|Q9Y4P8-6	0.954 ± 0.042
TESC (UniProt Q96BS2)	0.926 ± 0.073
UniProt Q969H8	0.8 ± 0.046
NAT10 (UniProt Q9H0A0)	1.37 ± 0.077
ILKAP (UniProt Q9H0C8)	0.87 ± 0.049
